This is part of a sample that, as a whole, favours compounds with a hit. Of some 83,000 tested, about 20% had one in any assay.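 For each line, cells grew in 96-well plates with the test compound present at a single concentration for 48 hours.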 Values without a mark were called inactive. Calls of active or inactive are those of the source. How the source made its calls: active means growth percent below 10; inactive means the rest.
Each compound was assayed on CAKI-1 renal (assay: NCI-60 one-dose screen, 48 h (100 = growth as untreated, 0 = no growth, -100 = all killed)). Conditions: 10 µM unless noted.

SMILES	growth
N#CC1(c2ccccc2)CCN(Cc2ccccc2)CC1	94.7%
O=P1(NCCCl)OCCCN1CCCl (configuration not stated)	99%
O=C(CC1(O)C(=O)Nc2ccc(Br)cc21)c1ccc(C(=O)NCC2CCC3(CC2)OOC2(CCCCC2)OO3)cc1 (configuration not stated)	0.714% (active)
Cc1ccc(Nc2nc3c(s2)C2=CC[C@@H]4[C@H](CC[C@]5(C)C(=O)CC[C@@H]45)[C@@]2(C)CC3)cc1	34.3%
C=C1C[C@](OC)([C@H](O)C(=O)N[C@@H](OC)[C@@H]2C[C@@H](O)C(C)(C)[C@@H](C[C@@H](COC)OC)O2)O[C@H](C)[C@@H]1C	-39.7% (active)
O=C1C2C(C(=O)[N]1[Hg][c]1cccs1)C1(Cl)C(Cl)=C(Cl)C2(Cl)C1(Cl)Cl (configuration not stated)	1.56% (active)
COc1ccc(/C=C\c2cc(OC)c(OC)c(OC)c2)cc1NC(=O)/C=C/c1ccc(OC)c(OC)c1	42.3%
O=C(O)c1c(Cl)n(Cc2ccc(O)cc2)c2ccc(O)cc12	95.2%
CC(=O)OCc1cc[c]([Hg][Cl])o1	25.9%
COC(=O)[C@@H](C)C[C@H](Cc1ccccc1)NC(=O)c1csc([C@@H](C[C@H](C(C)C)N(C)C(=O)[C@@H](NC(=O)CN(C)C)C2CC2)OC(C)=O)n1	63.5%
CC(=O)Nc1nc2c(s1)CC[C@@]1(C)C2=CC[C@H]2[C@@H]3CC[C@H](O)[C@@]3(C)CC[C@@H]21	44.1%
COc1ccc(/C(C)=C(\c2ccc(OCCN3CCOCC3)cc2)c2ccc(OC(=O)Cc3ccccc3)cc2)cc1	97.5%
